# Test results taken from ChEMBL document CHEMBL1961873, “Compounds: GSK PKIS; Assays: Nanosyn kinase panel” (2012).
# Legend:
# [1] = molecular target: Serine/threonine-protein kinase pim-2 (Homo sapiens) (UniProt Q9P1W9); settings: at 1 µM;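 also: each value is a mean of the inhibition measurements against the kinase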
# [2] = molecular target: Serine/threonine-protein kinase pim-3 (Homo sapiens) (UniProt Q86V86); settings: at 0.1 µM
# [3] = molecular target: Serine/threonine-protein kinase pim-3 (Homo sapiens) (UniProt Q86V86); settings: at 1 µM
# [4] = molecular target: T1, MAP kinase-activated protein kinase 5 (Homo sapiens) (UniProt Q8IW41); settings: at 0.1 µM
# T1 sequence (whole entry): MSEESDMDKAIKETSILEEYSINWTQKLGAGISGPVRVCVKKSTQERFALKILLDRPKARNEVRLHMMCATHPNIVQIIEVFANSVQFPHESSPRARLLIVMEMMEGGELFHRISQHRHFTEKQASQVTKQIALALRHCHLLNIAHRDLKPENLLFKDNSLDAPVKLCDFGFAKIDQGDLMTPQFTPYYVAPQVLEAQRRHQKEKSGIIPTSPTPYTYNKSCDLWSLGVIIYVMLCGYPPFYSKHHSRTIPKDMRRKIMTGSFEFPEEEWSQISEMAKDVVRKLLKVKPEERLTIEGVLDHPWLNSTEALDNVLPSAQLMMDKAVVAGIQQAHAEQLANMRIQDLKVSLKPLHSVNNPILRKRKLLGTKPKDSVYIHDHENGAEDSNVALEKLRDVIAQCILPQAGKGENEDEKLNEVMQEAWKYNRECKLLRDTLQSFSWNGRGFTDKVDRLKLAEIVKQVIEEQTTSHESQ
# [5] = molecular target: T1, MAP kinase-activated protein kinase 5 (Homo sapiens); settings: at 1 µM
# [6] = molecular target: Serine/threonine-protein kinase SIK1 (Homo sapiens) (UniProt P57059); settings: at 0.1 µM
# [7] = molecular target: Serine/threonine-protein kinase SIK1 (Homo sapiens) (UniProt P57059); settings: at 1 µM
# [8] = molecular target: Serine/threonine-protein kinase SIK2 (Homo sapiens) (UniProt Q9H0K1); settings: at 0.1 µM
# [9] = molecular target: Serine/threonine-protein kinase SIK2 (Homo sapiens) (UniProt Q9H0K1); settings: at 1 µM
# [10] = molecular target: T2, Serine/threonine-protein kinase TBK1 (Homo sapiens) (UniProt Q9UHD2); settings: at 0.1 µM
# T2 sequence (whole entry): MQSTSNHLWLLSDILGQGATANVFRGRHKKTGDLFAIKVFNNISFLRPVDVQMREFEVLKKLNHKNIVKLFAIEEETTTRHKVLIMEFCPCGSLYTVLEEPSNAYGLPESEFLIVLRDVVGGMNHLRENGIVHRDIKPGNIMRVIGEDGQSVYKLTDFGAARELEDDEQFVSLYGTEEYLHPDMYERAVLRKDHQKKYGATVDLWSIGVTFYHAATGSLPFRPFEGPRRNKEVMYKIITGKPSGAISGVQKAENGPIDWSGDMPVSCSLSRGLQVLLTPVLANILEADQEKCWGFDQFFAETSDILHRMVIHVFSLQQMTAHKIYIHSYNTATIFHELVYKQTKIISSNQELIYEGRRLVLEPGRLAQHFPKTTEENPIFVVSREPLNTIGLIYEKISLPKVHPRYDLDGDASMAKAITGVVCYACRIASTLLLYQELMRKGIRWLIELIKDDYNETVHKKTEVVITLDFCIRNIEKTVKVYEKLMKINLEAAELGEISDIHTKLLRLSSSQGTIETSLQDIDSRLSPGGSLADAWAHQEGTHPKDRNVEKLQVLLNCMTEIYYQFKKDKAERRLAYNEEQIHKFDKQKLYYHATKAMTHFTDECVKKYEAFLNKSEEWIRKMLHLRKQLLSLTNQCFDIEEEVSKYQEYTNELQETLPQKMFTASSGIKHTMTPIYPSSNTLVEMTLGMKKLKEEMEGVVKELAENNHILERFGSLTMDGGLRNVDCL
# [11] = molecular target: T2, Serine/threonine-protein kinase TBK1 (Homo sapiens); settings: at 1 µM
# [12] = molecular target: T3, Testis-specific serine/threonine-protein kinase 1 (Homo sapiens) (UniProt Q9BXA7); settings: at 0.1 µM
# T3 sequence (whole entry): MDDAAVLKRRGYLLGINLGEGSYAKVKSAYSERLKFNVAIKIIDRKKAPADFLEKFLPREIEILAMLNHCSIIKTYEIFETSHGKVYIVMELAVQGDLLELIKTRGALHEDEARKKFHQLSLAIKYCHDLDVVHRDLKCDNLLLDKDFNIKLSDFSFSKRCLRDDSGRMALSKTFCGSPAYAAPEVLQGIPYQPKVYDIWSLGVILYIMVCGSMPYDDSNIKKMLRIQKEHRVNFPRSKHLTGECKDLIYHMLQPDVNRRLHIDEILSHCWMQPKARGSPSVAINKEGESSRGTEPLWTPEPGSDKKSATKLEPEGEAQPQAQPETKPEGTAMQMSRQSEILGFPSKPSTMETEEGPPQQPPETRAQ
# [13] = molecular target: T3, Testis-specific serine/threonine-protein kinase 1 (Homo sapiens); settings: at 1 µM
# [14] = molecular target: T4, Testis-specific serine/threonine-protein kinase 2 (Homo sapiens) (UniProt Q96PF2); settings: at 0.1 µM
# T4 sequence (whole entry): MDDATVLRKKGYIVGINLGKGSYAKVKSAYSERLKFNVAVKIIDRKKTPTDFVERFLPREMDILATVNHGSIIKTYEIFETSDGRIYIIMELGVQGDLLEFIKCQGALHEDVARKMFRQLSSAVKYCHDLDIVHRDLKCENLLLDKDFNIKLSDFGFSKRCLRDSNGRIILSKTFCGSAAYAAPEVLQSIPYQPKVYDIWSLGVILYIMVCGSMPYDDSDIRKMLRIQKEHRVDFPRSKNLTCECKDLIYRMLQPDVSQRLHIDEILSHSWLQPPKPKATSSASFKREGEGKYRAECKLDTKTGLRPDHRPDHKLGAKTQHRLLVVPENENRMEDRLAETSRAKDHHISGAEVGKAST
# [15] = molecular target: T4, Testis-specific serine/threonine-protein kinase 2 (Homo sapiens); settings: at 1 µM
# [16] = molecular target: Casein kinase I isoform alpha (Homo sapiens) (UniProt P48729); settings: at 0.1 µM
# [17] = molecular target: Casein kinase I isoform alpha (Homo sapiens) (UniProt P48729); settings: at 1 µM
# [18] = molecular target: Casein kinase I isoform gamma-1 (Homo sapiens) (UniProt Q9HCP0); settings: at 0.1 µM
# [19] = molecular target: Casein kinase I isoform gamma-1 (Homo sapiens) (UniProt Q9HCP0); settings: at 1 µM
# [20] = molecular target: Casein kinase I isoform gamma-2 (Homo sapiens) (UniProt P78368); settings: at 0.1 µM;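 also: values are mean inhibition figures reported as part of the GSK PKIS dataset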
# Chain of Casein kinase I isoform gamma-2 (Homo sapiens) (P78368 whole entry, looked up, canonical isoform): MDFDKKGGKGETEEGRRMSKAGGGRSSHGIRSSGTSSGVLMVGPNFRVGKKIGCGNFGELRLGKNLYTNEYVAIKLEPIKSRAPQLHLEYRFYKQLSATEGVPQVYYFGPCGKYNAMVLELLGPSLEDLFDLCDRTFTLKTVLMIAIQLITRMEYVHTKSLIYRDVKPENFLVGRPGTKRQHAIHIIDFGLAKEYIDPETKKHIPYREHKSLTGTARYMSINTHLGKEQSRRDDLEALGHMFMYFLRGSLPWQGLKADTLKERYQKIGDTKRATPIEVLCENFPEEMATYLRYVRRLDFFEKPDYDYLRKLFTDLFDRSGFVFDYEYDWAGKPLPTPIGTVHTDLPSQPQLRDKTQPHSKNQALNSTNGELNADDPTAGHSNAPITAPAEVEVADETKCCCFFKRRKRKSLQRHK
# Chain of Serine/threonine-protein kinase SIK1 (Homo sapiens) (P57059 whole entry): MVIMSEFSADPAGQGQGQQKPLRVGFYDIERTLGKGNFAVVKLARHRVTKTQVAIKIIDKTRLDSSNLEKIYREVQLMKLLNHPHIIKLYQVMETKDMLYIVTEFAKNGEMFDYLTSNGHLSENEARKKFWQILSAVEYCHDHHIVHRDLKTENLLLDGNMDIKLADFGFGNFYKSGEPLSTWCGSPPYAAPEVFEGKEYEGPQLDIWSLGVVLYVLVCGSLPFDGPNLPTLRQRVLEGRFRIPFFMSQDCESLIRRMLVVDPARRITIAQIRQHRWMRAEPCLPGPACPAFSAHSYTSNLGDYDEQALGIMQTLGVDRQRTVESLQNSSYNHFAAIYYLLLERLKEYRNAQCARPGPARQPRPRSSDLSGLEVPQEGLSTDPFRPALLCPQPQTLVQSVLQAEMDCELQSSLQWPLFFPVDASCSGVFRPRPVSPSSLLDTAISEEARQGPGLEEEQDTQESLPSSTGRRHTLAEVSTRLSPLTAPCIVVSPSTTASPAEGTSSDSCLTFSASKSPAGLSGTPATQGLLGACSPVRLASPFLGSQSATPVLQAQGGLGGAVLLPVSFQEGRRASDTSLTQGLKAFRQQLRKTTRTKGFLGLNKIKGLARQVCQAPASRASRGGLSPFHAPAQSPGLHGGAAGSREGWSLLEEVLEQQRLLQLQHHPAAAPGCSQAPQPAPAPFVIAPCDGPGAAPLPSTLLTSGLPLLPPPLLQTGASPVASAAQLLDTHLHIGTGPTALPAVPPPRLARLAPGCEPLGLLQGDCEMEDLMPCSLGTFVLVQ
# Chain of Serine/threonine-protein kinase SIK2 (Homo sapiens) (Q9H0K1 whole entry, looked up): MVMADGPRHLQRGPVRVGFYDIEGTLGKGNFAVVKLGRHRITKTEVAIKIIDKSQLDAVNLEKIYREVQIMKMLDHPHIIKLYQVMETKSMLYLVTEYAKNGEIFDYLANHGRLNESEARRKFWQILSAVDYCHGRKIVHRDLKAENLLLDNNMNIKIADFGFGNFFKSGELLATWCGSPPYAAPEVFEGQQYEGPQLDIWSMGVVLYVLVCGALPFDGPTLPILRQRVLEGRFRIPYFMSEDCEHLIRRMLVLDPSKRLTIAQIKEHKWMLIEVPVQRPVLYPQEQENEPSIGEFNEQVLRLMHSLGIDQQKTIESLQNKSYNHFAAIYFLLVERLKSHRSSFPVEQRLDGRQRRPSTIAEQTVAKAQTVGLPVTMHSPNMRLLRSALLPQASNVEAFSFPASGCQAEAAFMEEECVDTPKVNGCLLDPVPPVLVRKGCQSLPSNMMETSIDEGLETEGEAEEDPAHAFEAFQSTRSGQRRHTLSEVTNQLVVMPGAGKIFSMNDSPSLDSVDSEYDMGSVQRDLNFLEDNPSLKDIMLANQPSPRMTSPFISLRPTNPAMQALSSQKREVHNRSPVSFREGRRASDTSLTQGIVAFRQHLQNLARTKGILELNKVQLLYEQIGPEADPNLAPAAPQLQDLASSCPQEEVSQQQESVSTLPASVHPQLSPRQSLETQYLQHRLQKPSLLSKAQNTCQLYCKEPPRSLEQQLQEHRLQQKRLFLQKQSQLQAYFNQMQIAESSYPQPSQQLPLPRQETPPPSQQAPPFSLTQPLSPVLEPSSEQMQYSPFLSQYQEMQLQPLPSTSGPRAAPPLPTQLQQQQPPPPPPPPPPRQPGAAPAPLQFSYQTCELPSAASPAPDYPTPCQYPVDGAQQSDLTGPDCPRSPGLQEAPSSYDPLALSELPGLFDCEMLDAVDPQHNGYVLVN
# Chain of Casein kinase I isoform alpha (Homo sapiens) (P48729 2-337 limits assumed): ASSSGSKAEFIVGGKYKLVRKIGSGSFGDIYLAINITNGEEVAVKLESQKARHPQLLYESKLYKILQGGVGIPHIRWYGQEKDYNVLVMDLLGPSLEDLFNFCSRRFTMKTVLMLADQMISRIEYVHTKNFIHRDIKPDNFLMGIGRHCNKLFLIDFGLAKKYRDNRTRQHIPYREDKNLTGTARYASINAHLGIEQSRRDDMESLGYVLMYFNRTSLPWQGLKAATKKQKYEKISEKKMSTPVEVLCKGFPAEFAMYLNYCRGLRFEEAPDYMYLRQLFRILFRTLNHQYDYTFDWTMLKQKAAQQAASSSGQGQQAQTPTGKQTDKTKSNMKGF
# Chain of Serine/threonine-protein kinase pim-2 (Homo sapiens) (Q9P1W9 whole entry, looked up): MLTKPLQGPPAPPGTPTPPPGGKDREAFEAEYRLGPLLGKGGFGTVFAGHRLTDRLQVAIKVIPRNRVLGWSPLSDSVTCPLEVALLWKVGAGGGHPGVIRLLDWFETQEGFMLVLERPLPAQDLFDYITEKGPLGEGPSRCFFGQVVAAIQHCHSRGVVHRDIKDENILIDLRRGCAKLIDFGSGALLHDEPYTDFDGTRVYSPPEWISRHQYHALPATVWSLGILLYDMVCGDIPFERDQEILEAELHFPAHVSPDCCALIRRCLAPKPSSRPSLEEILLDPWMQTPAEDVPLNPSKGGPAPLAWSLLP
# Chain of Casein kinase I isoform gamma-1 (Homo sapiens) (Q9HCP0 whole entry, looked up, canonical isoform): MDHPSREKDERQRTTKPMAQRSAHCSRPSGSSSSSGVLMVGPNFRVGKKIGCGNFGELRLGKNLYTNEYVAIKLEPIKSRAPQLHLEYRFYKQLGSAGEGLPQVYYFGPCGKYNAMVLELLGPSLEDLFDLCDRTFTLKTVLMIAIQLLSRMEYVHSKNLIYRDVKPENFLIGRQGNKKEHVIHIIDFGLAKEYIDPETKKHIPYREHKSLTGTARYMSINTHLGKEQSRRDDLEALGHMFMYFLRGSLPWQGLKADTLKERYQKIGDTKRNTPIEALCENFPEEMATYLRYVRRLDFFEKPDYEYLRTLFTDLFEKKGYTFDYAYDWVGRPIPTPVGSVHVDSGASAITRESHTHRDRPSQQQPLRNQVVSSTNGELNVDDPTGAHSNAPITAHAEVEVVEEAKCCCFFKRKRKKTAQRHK
SMILES,inhibition [1] [%],inhibition [2] [%],inhibition [3] [%],inhibition [4] [%],inhibition [5] [%],inhibition [6] [%],inhibition [7] [%],inhibition [8] [%],inhibition [9] [%],inhibition [10] [%],inhibition [11] [%],inhibition [12] [%],inhibition [13] [%],inhibition [14] [%],inhibition [15] [%],inhibition [16] [%],inhibition [17] [%],inhibition [18] [%],inhibition [19] [%],inhibition [20] [%]
COC(=O)c1cncc(/C=C/c2c(C)cc(O)cc2C)c1,0.09,0.93,3.35,1.73,2.57,19.2,84.3,5.81,20,1.26,3.98,2.95,5.68,0.9,0.8,1.49,4.06,3.02,4.65,2.68
Cc1cc(-c2ccccn2)cc(C)c1/C=C/c1cncc(-c2nn[nH]n2)c1,-0.15,1.13,3.53,1.22,1.42,18.9,74.7,5.34,21.5,3.59,2.21,4.23,4.46,1.85,2.37,3.47,7.87,6.09,4.39,2.75
ON=C1CCc2cc(-c3nc(C4CCNCC4)[nH]c3-c3ccncc3)ccc21,2.02,-0.74,-1.33,-0.32,-1.28,-0.24,0.92,-6.05,3.25,0.4,1.68,0.96,0.73,-0.31,-0.97,-0.25,8.55,0.25,1.66,1.32
Nc1nccc(-c2c(-c3ccc(F)cc3)nn3cc(C(F)(F)F)ccc23)n1,0.77,0.74,0.92,0.34,0.16,-0.43,1.61,-1.04,-1.57,-2.75,-0.2,0.37,1.13,0.32,-0.24,0.88,10.8,0.74,2.65,0.3
O=C1Nc2ccccc2/C1=C/Nc1ccc2[nH]c(=O)[nH]c2c1,-0.46,-0.36,5.21,1.86,5,3.92,14.9,9.13,17.6,8.2,21.2,4.5,8.92,3.14,4.56,8.75,21.8,4.87,7.45,3.6
NS(=O)(=O)c1cccc(-c2cc3ccncc3cc2OCc2ccccc2)c1,0.25,-1.15,-3.18,1.74,0.61,0.44,5.64,1.16,3.39,2.28,6.61,2.13,0.96,2.68,0.84,0.06,3.92,4.57,4.83,3.06
NC(=O)c1sc(-n2cnc3ccccc32)cc1OCc1ccccc1Br,0.78,-1.03,3.81,1.15,0.91,4.47,13.6,3.55,9.83,0.38,2.68,3.19,4.53,0.6,1.24,2.22,7.23,3.55,5.15,3.34
NS(=O)(=O)c1cccc(Nc2cc(-c3ccc(F)cc3)n[nH]2)c1,1.85,2.44,5.79,1.15,2.81,7.9,33.8,11.7,37.9,2.64,15.2,4.49,6.59,3.05,2.38,-3.61,3.36,2.11,3.54,1.72
OCc1ccc(-c2nc(-c3ccccn3)c(-c3ccc4c(c3)OCO4)[nH]2)cc1,1.41,-1.14,-3.44,1.17,-0.12,9,5.84,8.76,7.48,2.36,4.95,3.19,1.78,0.7,-1.56,9.48,43.3,4.27,5.16,3.01
Cc1ccc2c(c1)/C(=N/Nc1ccc(S(N)(=O)=O)cc1)C(=O)N2,1.85,-0.58,-0.92,0.02,-2.03,1.14,1.4,-5.87,10.4,-2.1,6.6,-0.94,0.43,-0.24,-1.16,0.07,-0.4,0.78,1.26,0.31
COc1cc(Nc2nccc(-c3cnn4ncccc34)n2)cc(OC)c1,6.78,4.42,10.6,0.14,1.55,8.12,32.3,3.15,39.1,3.49,33.2,3.46,16.9,0.24,0.16,11.9,45.4,2.54,19.9,3.83
CS(=O)(=O)CCNCc1nc(-c2ccc3ncnc(Nc4ccc(OCc5cccc(C(F)(F)F)c5)cc4)c3c2)cs1,-0.33,-0.43,0.97,1.44,-0.14,4.28,0.42,1.04,2.49,2.22,0.57,2.83,2.19,0.45,0.58,0.49,4.64,1.2,2.03,0.96
NS(=O)(=O)c1ccc(Nc2cc(-c3cccc(O)c3)n[nH]2)cc1,1.32,-2.75,-0.87,1.59,1.7,6.53,13.8,6.19,16.4,4.83,6.87,3.95,3.25,1.95,1.79,3.67,5.95,5.15,6.27,3.99
O=C(Nc1ccc(Oc2ccc3[nH]c(NC(=O)c4ccco4)nc3c2)cc1)Nc1cc(C(F)(F)F)ccc1F,-3.75,0.09,0.78,-0.29,-0.75,4.18,4.41,-4.88,0.5,0.65,0.97,0.73,0.2,0.45,-0.72,0.72,1.23,-3.78,-2.12,-4.05
